PubChem BioAssay (Tox21)
Values without a mark were called inactive. Inconclusive results are not listed. Entries that show only a call come without a potency. Activity calls are given as the source filed them. Unless noted, calls follow the shape of the dose curve; as a rule, active = well fitted curve in the direction sought with a large enough effect in the repeat runs; inconclusive = weak or mixed curves; inactive = no such curve, though single readings can be large; an effect the other way counts as inactive or inconclusive.

How the values were obtained:
[1] = molecular target: Estrogen receptor beta (Homo sapiens) (UniProt Q92731); test: qHTS assay to identify small molecule antagonists of the estrogen receptor beta (ER-beta) signaling pathway (AID 1259378; active = well fitted inhibition curve with a large enough effect in the signal ratio in the repeat runs, not every such curve was filed as active; the % refers to the signal ratio)
Chain of Estrogen receptor beta (Homo sapiens) (Q92731 whole entry, looked up): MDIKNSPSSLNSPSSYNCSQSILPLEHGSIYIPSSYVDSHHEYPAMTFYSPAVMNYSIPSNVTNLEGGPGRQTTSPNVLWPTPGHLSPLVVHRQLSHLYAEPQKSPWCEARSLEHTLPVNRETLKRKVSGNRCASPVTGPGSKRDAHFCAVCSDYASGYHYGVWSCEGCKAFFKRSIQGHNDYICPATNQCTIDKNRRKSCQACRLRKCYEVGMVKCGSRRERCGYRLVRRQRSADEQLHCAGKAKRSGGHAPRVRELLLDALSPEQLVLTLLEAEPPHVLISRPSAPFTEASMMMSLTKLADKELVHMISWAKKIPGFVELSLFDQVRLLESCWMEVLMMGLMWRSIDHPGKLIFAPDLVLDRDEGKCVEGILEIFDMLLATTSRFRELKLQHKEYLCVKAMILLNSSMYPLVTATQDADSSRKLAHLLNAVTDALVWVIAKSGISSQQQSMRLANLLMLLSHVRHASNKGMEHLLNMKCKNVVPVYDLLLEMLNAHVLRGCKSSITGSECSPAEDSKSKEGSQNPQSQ
Summary of the method: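 Antagonist mode: compounds added to beta-lactamase reporter HEK293T ER-beta-UAS cells stimulated with E2 (1nM final), 16 hr at 37C. LiveBLAzer B/G FRET substrate, 2 hours room temperature, fluorescence read-out.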

[2] = qHTS assay to identify small molecule agonists of the androgen receptor (AR) signaling pathway in the presence of an antagonist - cell viability counter screen (AID 1259379);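 also: MDA-kb2 human breast cancer cells carrying an MMTV luciferase reporter; series mostly up to about 92 µM; nearly all actives have a fitted effect of over 25% in size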
Summary of the method: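 Viability counter screen: CellTiter-Fluor fluorescence, measured in the same wells as the luciferase read-out. MDA-kb2 cells, 3,000/well, with nilutamide at 3.0uM final and compounds at 15 concentrations, 16 hr at 37C, 0% CO2.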

[3] = qHTS assay to identify small molecule antagonists of the estrogen receptor beta (ER-beta) signaling pathway - cell viability counter screen (AID 1259382);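 also: HEK293T cells carrying ER-beta-UAS-bla reporter stimulated with estradiol; series mostly up to about 92 µM; nearly all actives have a fitted effect of over 55% in size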
Summary of the method: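 Luminescent ATP read-out (CellTiter-Glo, 30 min, RT) taken in the same wells as the bla reporter assay. HEK293T ER-beta-UAS-bla cells in 2% charcoal-stripped FBS were exposed to compounds with 1nM E2 for 16 hr at 37C.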

[4] = qHTS assay to identify small molecule agonists or antagonists of the thyroid stimulating hormone receptor (TSHR) signaling pathway - wild type cell line counter screen (AID 1259384; calls by dose curve)
Summary of the method: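 Counter screen in untransfected Hek293: compounds (15-point titration, triplicate) plus phosphodiesterase inhibitor Ro20-1724 added after 18 h plating; 30 min RT. Intracellular cAMP via competitive d2/cryptate immunoassay, 1 h incubation.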

[5] = molecular target: Thyrotropin receptor (Homo sapiens) (UniProt P16473); test: qHTS assay to identify small molecule antagonists of the thyroid stimulating hormone receptor (TSHR) signaling pathway (AID 1259385; calls by dose curve; also: nearly all actives have a fitted effect of over 20% in size)
Chain of Thyrotropin receptor (Homo sapiens) (P16473 whole entry, looked up): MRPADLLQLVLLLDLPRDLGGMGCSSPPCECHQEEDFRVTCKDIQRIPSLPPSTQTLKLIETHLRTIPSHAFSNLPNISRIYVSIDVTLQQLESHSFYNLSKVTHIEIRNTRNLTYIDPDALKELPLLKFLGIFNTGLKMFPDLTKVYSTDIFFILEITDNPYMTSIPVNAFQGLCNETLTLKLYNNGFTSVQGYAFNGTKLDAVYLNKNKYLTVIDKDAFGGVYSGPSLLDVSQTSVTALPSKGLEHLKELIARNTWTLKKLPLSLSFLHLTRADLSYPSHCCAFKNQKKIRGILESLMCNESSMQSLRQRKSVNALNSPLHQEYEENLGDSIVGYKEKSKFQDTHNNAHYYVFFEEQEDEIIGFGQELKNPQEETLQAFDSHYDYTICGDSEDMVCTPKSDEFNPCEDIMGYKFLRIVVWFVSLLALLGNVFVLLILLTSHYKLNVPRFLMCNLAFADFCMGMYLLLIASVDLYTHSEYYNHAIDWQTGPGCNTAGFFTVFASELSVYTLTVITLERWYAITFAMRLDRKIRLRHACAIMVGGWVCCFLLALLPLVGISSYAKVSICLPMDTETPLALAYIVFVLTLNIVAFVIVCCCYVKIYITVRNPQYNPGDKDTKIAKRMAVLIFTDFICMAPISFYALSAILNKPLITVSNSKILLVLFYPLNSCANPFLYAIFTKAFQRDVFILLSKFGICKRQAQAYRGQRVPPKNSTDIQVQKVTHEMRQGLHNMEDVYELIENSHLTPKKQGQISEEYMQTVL
Summary of the method: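 Antagonist mode: compound-treated TSHR-expressing HEK293 cells were stimulated with 1.5 ng/mL TSH (final) in presence of Ro20-1724 for 30 min at RT. HTRF cAMP detection after 1 h; each compound tested at 15 concentrations, triplicate.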

[6] = qHTS assay to identify small molecule agonists of the estrogen receptor alpha (ER-alpha) signaling pathway in the presence of an antagonist - cell viability counter screen (AID 1259386);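 also: series mostly up to about 92 µM; cells exposed to compounds for 22 h at 37 °C before the viability read; nearly all actives have a fitted effect of over 30% in size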
Summary of the method: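 Read-out: CellTiter-Fluor fluorescence after 1hr reagent incubation, measured in the same wells as the luciferase readout. VM7Luc4E2 cells were exposed to 15 compound concentrations with 10.0nM ICI-182,780 for 22hr at 37C.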

[7] = molecular target: Progesterone receptor (Homo sapiens) (UniProt P06401); test: qHTS assay to identify small molecule agonists of the progesterone receptor (PR) signaling pathway (AID 1346784; calls by dose curve; also: nearly all actives have a fitted effect of over 30% in size)
Chain of Progesterone receptor (Homo sapiens) (P06401 whole entry, looked up): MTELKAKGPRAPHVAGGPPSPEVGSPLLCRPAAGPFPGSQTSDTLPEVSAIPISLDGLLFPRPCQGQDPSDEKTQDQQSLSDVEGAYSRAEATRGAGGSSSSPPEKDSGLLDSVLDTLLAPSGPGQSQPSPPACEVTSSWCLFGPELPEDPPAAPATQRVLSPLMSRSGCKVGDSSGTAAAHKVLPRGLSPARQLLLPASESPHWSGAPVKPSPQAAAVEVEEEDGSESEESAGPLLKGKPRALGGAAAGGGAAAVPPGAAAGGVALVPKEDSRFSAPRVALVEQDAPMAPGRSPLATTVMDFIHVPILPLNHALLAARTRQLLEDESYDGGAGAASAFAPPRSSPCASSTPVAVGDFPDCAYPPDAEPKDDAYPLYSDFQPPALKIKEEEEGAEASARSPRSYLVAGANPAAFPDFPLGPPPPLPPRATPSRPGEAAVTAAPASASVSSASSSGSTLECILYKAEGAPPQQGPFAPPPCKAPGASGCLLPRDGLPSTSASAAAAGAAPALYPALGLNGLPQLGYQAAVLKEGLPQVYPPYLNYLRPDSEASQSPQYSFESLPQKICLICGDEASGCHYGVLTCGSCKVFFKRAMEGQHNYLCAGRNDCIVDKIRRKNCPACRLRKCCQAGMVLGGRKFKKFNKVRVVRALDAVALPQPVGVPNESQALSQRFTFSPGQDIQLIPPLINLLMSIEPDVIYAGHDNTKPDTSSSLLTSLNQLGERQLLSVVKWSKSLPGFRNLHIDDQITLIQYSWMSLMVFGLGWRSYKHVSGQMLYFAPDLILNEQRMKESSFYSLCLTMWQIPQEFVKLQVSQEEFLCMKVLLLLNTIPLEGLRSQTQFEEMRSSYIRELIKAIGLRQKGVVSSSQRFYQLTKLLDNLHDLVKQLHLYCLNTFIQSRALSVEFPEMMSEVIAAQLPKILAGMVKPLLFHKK
Summary of the method: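 Using charcoal-stripped serum (2%) to limit endogenous steroids, PR-UAS-bla HEK 293T cells received compounds for 16 hr at 37C after 6 hr plating; beta-lactamase FRET fluorescence was recorded following 2 hr substrate loading at room temperature.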

[8] = qHTS assay to identify small molecule agonists of the progesterone receptor (PR) signaling pathway - cell viability counter screen (AID 1346799; calls by dose curve; also: nearly all actives have a fitted effect of over 45% in size)
Summary of the method: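 Cytotoxicity in PR-bla HEK293T cells: 16 h compound, 37C; CellTiter-Glo added post-FRET read; luminescence after 30 min RT.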

[9] = qHTS assay to identify small molecule antagonists of the TGF-beta/Smad signaling pathway - cell viability counter screen (AID 1346824); also: nearly all actives have a fitted effect of over 50% in size
Summary of the method: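 Cytotoxicity counter-screen run in the same wells as the beta-lactamase Smad reporter read: CellTiter-Glo luminescence after 30 min at room temperature. HEK 293T SBE-bla cells had 5 hr compound exposure at 37 C with TGF-beta1 (0.25 ng/mL stock).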

[10] = qHTS assay to identify small molecule agonists of the TGF-beta/Smad signaling pathway - cell viability counter screen (AID 1346829); also: top concentration of the series differs between compounds; nearly all actives have a fitted effect of over 45% in size
Summary of the method: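 Luminescence from CellTiter-Glo, read after a 30 min room-temperature incubation, gives cell viability of SBE-bla HEK 293T cells treated 5 hr with compounds at 37 C.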

[11] = qHTS assay to identify small molecule agonists of the TGF-beta/Smad signaling pathway (AID 1346859; active = well fitted activation curve with a large enough effect in the signal ratio in the repeat runs, not every such curve was filed as active; the % refers to the signal ratio; also: series mostly up to about 77 µM)
Summary of the method: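 Stable Smad binding element-beta-lactamase HEK 293T cells; 5 hr compound exposure at 37 C under 5% CO2; 2 hr room-temperature substrate step; fluorescence excited at 405 nm, collected at 460 nm and 530 nm.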

[12] = molecular target: Thyrotropin-releasing hormone receptor (Homo sapiens) (UniProt P34981); test: qHTS assay to identify small molecule antagonists of the thyrotropin-releasing hormone receptor (TRHR) signaling pathway (AID 1346877; active = well fitted inhibition curve with a large enough effect in the repeat runs, not every such curve was filed as active; also: series mostly up to about 51 µM)
Chain of Thyrotropin-releasing hormone receptor (Homo sapiens) (P34981 whole entry, looked up): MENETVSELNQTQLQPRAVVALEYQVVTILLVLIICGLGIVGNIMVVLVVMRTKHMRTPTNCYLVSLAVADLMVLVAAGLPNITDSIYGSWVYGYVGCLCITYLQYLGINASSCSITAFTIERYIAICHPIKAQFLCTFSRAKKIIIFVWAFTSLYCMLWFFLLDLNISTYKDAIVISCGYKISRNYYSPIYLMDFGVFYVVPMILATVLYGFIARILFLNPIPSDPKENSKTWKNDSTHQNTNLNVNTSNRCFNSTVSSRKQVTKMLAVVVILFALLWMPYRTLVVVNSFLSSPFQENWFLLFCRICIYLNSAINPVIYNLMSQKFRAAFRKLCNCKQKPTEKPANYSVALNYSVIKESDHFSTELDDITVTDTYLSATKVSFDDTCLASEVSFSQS
Summary of the method: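 HEK293/TRHR cells, 18 h, 37 °C; Ca2+ dye 2 h; cpd 5 min RT; TRH 1 nM final; fluorescence read 3 min, 1 s intervals; 15 concs, triplicate.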

[13] = molecular target: Thyrotropin-releasing hormone receptor (Homo sapiens) (UniProt P34981); test: qHTS assay to identify small molecule agonists of the thyrotropin-releasing hormone receptor (TRHR) signaling pathway (AID 1346891; calls by dose curve;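 also: HEK293 cells expressing TRHR with calcium dye readout; series mostly up to about 58 µM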)
Summary of the method: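 In 1536-format, 1500 TRHR-Hek293 cells per well grew 18 h, took up calcium dye for 2 h at 37 °C, received compound, and were read kinetically; 15-point titrations, triplicates.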

[14] = molecular target: Estrogen receptor beta (Homo sapiens) (UniProt Q92731); test: qHTS assay to identify small molecule agonists of the estrogen receptor beta (ER-beta) signaling pathway (AID 1259377; active = well fitted activation curve with a large enough effect in the signal ratio in the repeat runs, not every such curve was filed as active; the % refers to the signal ratio; also: potency is read from the fitted curve at half-maximal effect)
Summary of the method: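 In HEK293T cells bearing a UAS-beta-lactamase reporter under ER-beta control, DMSO-delivered compounds were incubated for 16 hr at 37C. Activity was detected as fluorescence 2 hours after LiveBLAzer B/G FRET substrate addition.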

[15] = qHTS assay to identify small molecule agonists of the estrogen receptor beta (ER-beta) signaling pathway - cell viability counter screen (AID 1259380); also: nearly all actives have a fitted effect of over 30% in size
Summary of the method: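 Luminescence read-out (CellTiter-Glo, 30 min, room temp) taken in the same wells as the beta-lactamase reporter assay; ER-beta-UAS-bla HEK293T cells exposed to DMSO-dissolved compounds for 16 hr at 37C in 2% charcoal-stripped FBS medium.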

[16] = molecular target: Estrogen receptor (Homo sapiens) (UniProt P03372); test: qHTS assay to identify small molecule agonists of the estrogen receptor alpha (ER-alpha) signaling pathway in the presence of an antagonist (AID 1259383; calls by dose curve; also: nearly all actives have a fitted effect of over 15% in size; also: potency is read from the fitted curve at half-maximal effect; as to activation: top concentration of the series differs between compounds)
Chain of Estrogen receptor (Homo sapiens) (P03372 whole entry, looked up): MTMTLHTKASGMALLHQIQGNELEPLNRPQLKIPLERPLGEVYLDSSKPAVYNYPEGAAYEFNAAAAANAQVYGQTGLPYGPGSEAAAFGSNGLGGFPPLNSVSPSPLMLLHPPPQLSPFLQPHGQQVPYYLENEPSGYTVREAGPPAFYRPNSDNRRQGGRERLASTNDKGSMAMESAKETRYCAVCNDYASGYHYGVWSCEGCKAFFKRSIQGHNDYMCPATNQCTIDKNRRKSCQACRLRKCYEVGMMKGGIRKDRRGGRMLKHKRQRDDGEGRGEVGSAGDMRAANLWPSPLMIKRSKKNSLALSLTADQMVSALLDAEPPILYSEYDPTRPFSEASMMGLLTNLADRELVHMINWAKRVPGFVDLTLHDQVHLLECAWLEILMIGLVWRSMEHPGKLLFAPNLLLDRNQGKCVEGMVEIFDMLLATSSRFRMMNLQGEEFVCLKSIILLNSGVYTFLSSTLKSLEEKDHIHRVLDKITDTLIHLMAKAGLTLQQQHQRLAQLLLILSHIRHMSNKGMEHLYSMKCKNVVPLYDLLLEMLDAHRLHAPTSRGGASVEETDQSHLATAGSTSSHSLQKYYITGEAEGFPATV
Summary of the method: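 Luciferase luminescence (ONE-Glo, 30min at room temperature) measured in VM7Luc4E2 cells after 22hr compound exposure at 15 concentrations, with 10.0nM ICI-182,780 final present; cells express endogenous ER-alpha and carry four EREs upstream of luciferase.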

[17] = molecular target: Progesterone receptor (Homo sapiens) (UniProt P06401); test: qHTS assay to identify small molecule antagonists of the progesterone receptor (PR) signaling pathway (AID 1346795; active = well fitted inhibition curve with a large enough effect in the signal ratio in the repeat runs, not every such curve was filed as active; the % refers to the signal ratio)
Summary of the method: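 Inhibition of R5020-induced (1 nM final) beta-lactamase reporter signal in PR-UAS-bla HEK293T cells was scored by FRET fluorescence after overnight (16 hr) compound treatment.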

[18] = qHTS assay to identify small molecule antagonists of the progesterone receptor (PR) signaling pathway - cell viability counter screen (AID 1346798); also: series mostly up to about 92 µM; nearly all actives have a fitted effect of over 50% in size
Summary of the method: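 ATP content as viability readout: CellTiter-Glo luminescence, 30 min room temperature, in PR-UAS-bla HEK293T cells after 16 hr compound/R5020 treatment at 37C and 5% CO2.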

[19] = molecular target: Androgen receptor (Homo sapiens) (UniProt P10275); test: qHTS assay to identify small molecule agonists of the androgen receptor (AR) signaling pathway in the presence of an antagonist (AID 1259381; calls by dose curve; also: nearly all actives have a fitted effect of over 15% in size)
Chain of Androgen receptor (Homo sapiens) (P10275 whole entry, looked up): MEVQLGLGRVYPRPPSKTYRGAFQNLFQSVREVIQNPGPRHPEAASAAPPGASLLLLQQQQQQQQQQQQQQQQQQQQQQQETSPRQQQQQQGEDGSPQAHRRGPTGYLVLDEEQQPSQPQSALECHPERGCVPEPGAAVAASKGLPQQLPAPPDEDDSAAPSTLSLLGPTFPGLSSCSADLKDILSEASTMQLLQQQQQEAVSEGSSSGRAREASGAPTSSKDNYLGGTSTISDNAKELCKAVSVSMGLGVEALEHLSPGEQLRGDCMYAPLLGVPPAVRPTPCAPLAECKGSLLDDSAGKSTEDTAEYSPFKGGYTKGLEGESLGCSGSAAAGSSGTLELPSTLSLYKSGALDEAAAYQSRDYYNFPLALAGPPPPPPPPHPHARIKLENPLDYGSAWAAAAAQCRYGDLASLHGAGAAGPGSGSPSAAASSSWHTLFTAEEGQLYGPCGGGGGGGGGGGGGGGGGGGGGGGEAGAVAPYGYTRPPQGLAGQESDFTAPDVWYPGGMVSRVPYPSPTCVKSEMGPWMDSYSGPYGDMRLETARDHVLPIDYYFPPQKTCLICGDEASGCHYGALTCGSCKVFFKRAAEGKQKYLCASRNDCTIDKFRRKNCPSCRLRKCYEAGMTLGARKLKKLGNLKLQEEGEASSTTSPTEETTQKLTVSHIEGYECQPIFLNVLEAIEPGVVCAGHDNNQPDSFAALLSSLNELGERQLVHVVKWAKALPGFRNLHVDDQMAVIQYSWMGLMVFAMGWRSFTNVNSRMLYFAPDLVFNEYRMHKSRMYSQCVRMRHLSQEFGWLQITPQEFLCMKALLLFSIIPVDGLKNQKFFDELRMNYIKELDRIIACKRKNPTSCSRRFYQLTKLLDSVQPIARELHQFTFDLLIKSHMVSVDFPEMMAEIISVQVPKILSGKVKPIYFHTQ
Summary of the method: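 Luciferase read-out (ONE-Glo, 30min room temperature) in MDA-kb2 MMTV-reporter cells; agonist mode run in presence of AR antagonist nilutamide, 3.0uM final. Compounds tested as 15-point series, 16hr exposure at 37C, 0% CO2.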

[20] = qHTS assay to identify small molecule antagonists of the sonic hedgehog signaling (Shh) pathway (AID 1259369; calls by dose curve; also: nearly all actives have a fitted effect of over 45% in size)
Summary of the method: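 Luminescence readout: firefly Luc under Gli1 response element in 3T3Gli1-Luc cells (NIH/3T3 clone). Antagonist mode, stimulation by conditioned medium; compound exposure 24hr at 37 C, 5% CO2.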

Compound | outcome [1] | Potency [2] | Potency [3] | outcome [4] | outcome [5] | Potency [6] | Potency [7] | Potency [8] | outcome [9] | Potency [10] | outcome [11] | Potency [12] | outcome [13] | Potency [14] | Potency [15] | Potency [16] | Potency [17] | Potency [18] | Potency [19] | Potency [20]
CON(C)C(=O)Nc1ccc(Br)c(Cl)c1 | inactive | inactive | inactive | inactive | inactive | inactive | inactive | inactive | inactive | inactive | inactive | inactive | inactive |  |  |  |  |  |  | 
Cl/C=C/CCl | inactive | inactive | inactive | inactive |  | inactive | inactive | inactive | inactive | inactive | inactive |  |  | inactive | inactive |  |  |  |  | 
CCNc1nc(NCC)nc(SC)n1 | inactive | inactive | inactive | inactive | inactive | inactive | inactive | inactive | inactive | inactive | inactive | inactive | inactive | inactive | inactive | inactive | inactive | inactive |  | 
CCSC(=O)Cl | inactive | inactive | inactive | inactive |  | inactive | inactive | inactive | inactive | inactive | inactive | inactive | inactive | inactive |  | inactive | inactive | inactive | inactive | 
CCC(=O)OC1(c2ccccc2)CCN(C)CC1 |  | inactive | inactive | inactive |  | inactive | inactive | inactive |  | inactive | inactive | inactive | inactive |  | inactive |  | inactive | inactive |  | 
O=C(NC(=O)c1c(F)cccc1F)Nc1cc(Cl)c(F)c(Cl)c1F |  | inactive | inactive | inactive | inactive | inactive | inactive | inactive |  | inactive | inactive | inactive | inactive |  | inactive | inactive | inactive | inactive |  | 
COC(=O)c1ccc(CBr)cc1 | inactive | inactive | inactive | inactive | inactive | inactive | inactive | inactive | inactive | inactive | inactive | inactive | inactive | inactive | inactive | 12.3 µM (active) | inactive | inactive | inactive | 
CNC(=O)Oc1cc(C)c(N(C)C)c(C)c1 | inactive | inactive | inactive | inactive | inactive | inactive | inactive | inactive | inactive | inactive | inactive | inactive | inactive |  | inactive |  |  | inactive |  | 
C[C@@H](N)[C@@H](O)c1ccccc1 |  | inactive | inactive | inactive |  | inactive | inactive |  | inactive | inactive | inactive | inactive | inactive |  | inactive |  | inactive |  |  | inactive
NNCc1ccccc1 |  | inactive | inactive | inactive |  | inactive | inactive |  | inactive | inactive | inactive | inactive | inactive |  |  |  | inactive |  |  | inactive
CCC1(c2cccc(O)c2)CCCCN(C)C1 (centres undefined) |  | inactive | inactive | inactive | inactive | inactive | inactive | inactive | inactive | inactive | inactive | inactive | inactive |  | inactive |  | inactive | inactive |  | 
C=C(Cl)CSC(=S)N(CC)CC | inactive | inactive | inactive |  |  | inactive | inactive | inactive | inactive | inactive | inactive |  |  | inactive | inactive |  |  | inactive |  | 
CC(C)(N)Cc1ccc(Cl)cc1 |  | inactive |  | inactive |  | inactive |  |  |  | inactive | inactive |  |  |  | inactive | inactive | inactive |  |  | inactive
Oc1ccc(Cc2ccc(O)cc2)cc1 |  | inactive | inactive | inactive |  | inactive | inactive |  |  | inactive | inactive |  |  | 5.49 µM (active) | inactive | 30.9 µM (active) |  | inactive |  | 
